Bioassay records deposited in PubChem by National Center for Advancing Translational Sciences (NCATS).
The entries come from a sample that favours hits as a whole.
Shiga toxin inh = Shiga toxin inhibition. inhibition, % at 38.7 µM. AID 2315. Vero cells, Shiga toxin protein synthesis inhibition reporter. 290,000 tested, 9.2% active; in the data active = inhibition mostly above about 28%, no sharp cut-off; inactive = mostly below about 43%; also: 0% is about no effect
Tb PYK inh = inhibitors of Trypanosoma brucei pyruvate kinase; Q57TT1; TbPYK enzyme, Kinase-Glo Plus ATP luminescence, 45 min; Potency, µM (titrated, usually from 76.8 µM), for the others: top-dose activity, negative = inhibition, hits mostly inhibitors; 410,000 tested, 0.12% active; AID 624173; also: potency is read from the fitted curve at half-maximal effect; % is scaled to controls: 0 for no effect and ±100 for the full control effect; nearly all actives have a fitted effect of over 50% in size
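Quantitative HTS: titrated library compounds versus trypanosomal pyruvate kinase in TEA buffer (pH 7.2) containing KCl, MgCl2, BSA and Tween-20. Reactions were initiated with ADP, 130 uM final. Kinase-Glo Plus luminescence was read after 45 min at RT.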
LmPK inh = blocks Leishmania mexicana pyruvate kinase activity; Potency, µM (top dose mostly 57.5 µM), for inactives: at the top dose activity change, negative = inhibition, most hits filed as inhibitors; 290,000 tested, 0.37% active; purified LmPK, Kinase-Glo ATP luminescence, 1 h; Q27686; also: potency is read from the fitted curve at half-maximal effect; % is scaled to controls: 0 for no effect and ±100 for the full control effect
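Kinase-Glo luminescence read after 1 h RT reaction of 0.1 nM LmPK with 0.5 mM PEP and 0.1 mM ADP. Activity scaled between uninhibited and enzyme-free controls.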
FBPA Giardia inh = inhibitors of Giardia lamblia fructose-1,6-bisphosphate aldolase; Potency, µM (doses to about 59.6 µM), for the others: at the top dose activity, negative = inhibition, most hits filed as inhibitors; purified Giardia FBPA; 290,000 tested, 0.71% active; AID 2451; also: potency is read from the fitted curve at half-maximal effect; % is scaled to controls: 0 for no effect and ±100 for the full control effect; nearly all actives have a fitted effect of over 55% in size
Target sequence (A8B2U2 whole entry, looked up): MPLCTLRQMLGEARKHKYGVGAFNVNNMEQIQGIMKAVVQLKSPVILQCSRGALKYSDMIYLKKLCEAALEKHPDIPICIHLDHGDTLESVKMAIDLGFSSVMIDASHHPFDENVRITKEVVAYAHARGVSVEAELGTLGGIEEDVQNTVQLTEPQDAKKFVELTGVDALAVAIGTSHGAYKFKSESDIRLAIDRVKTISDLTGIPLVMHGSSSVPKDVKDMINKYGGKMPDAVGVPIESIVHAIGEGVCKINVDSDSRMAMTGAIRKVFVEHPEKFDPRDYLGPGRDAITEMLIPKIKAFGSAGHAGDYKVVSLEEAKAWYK
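Giardia FBPA (40 nM reagent) was preincubated 10 min at RT with compound (up to 57.5 uM final), then substrate plus GAPDH/TPI/NAD/arsenate coupling system with diaphorase/resazurin was added; resorufin fluorescence (525/598 nm) was read after 20 min.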
Cycloheximide cs = counter-screen for Shiga toxin inhibitors: cycloheximide protein synthesis inhibition; 300,000 tested, 12% active; AID 2314; cell reporter, cycloheximide protein synthesis inhibition counterscreen; max response, %; in the data active = max response mostly above about 13%, no sharp cut-off; inactive = mostly below about 14%; also: read at 38.3 µM for the half of the compounds with a filed dose; 0% is about no effect
Sm TGR block = inhibitors of Schistosoma mansoni thioredoxin glutathione reductase. AID 485364. 360,000 tested, 3% active. Potency, µM (highest dose often 114 µM), inactives show top-dose activity change, negative = inhibition, most hits filed as inhibitors. Q962Y6. purified TGR, DTNB reduction, TNB absorbance 405 nm; also: potency is read from the fitted curve at half-maximal effect; % is scaled to controls: 0 for no effect and ±100 for the full control effect; nearly all actives have a fitted effect of over 60% in size
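First, TGR (20 nM dispensed) and NADPH were mixed with compound. Second, a 15 min room-temperature incubation followed. Third, further NADPH and then DTNB were added to start the reaction. Finally, TNB absorbance was monitored kinetically.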
Numbers without * were called inactive; ? = inconclusive; / = no result given; + = active, no number; [ ] = another dose, or the depositor's remark. Unless noted, calls follow the shape of the dose curve; as a rule, active = well fitted curve in the direction sought with a large enough effect; inconclusive = small, poorly fitted or top-dose-only effect, or another doubt; inactive = no such curve, though single readings can be large; an effect the other way counts as inactive or inconclusive.

SMILES	Shiga toxin inh	Tb PYK inh	LmPK inh	FBPA Giardia inh	Cycloheximide cs	Sm TGR block
COC(=O)/C=C/c1cccc(N(Cc2ccc(-c3ccc(N(C)C)cc3)cc2)C(=O)C2CCCCC2)c1	-4	/	/	-8%	7	/
CC(NC(=O)c1ccco1)C(=O)N1CCN(c2cccc(C(F)(F)F)c2)CC1 (configuration not stated)	/	-13%	/	/	/	-20%
CC(=O)c1ccc(S(=O)(=O)Nc2ccc(-c3cn4c(n3)SCC4)cc2)cc1	-2	-13%	19%	9%	-1	-19%
CC(=O)c1c(C)[nH]c(C(=O)Nc2cccc(S(=O)(=O)N(C)C)c2)c1C	50	1%	5%	-6%	31*	-3%
COc1cc(C=O)c([N+](=O)[O-])cc1OC	/	/	/	5µM*	/	/
O=C(c1ccco1)N1CCC2(CC1)CN(c1cccc(-c3ccccc3)c1)C2	/	5%	/	-13%	/	/
COC(=O)CCCC1=CC2=C(c3ccccc3)C(=O)C(C)(OC(=O)C3CCCC3)C(=O)C2=CN1C1CC1 (configuration not stated)	-8	2%	-1%[11.5 µM]	?	-2	?
CC(=O)N1CCN(C(=S)Nc2ccc(SC(F)F)cc2)CC1	-13	0%	0%	-5%	1	2%
O=[N+]([O-])c1cc(Cl)ccc1-c1nc(-c2ccccc2)no1	62*	3%	-8%	2%	58*	1%
CCC(=O)Nc1ccccc1C(=O)OCC(=O)c1ccccc1	89*	0%	0%	/	20*	-4%
O=C(Cc1ccc(Br)cc1)OCC(=O)N1CCOCC1	/	4%	/	/	/	/
COc1ccc(-n2c(Cn3nc(C(F)(F)F)cc3C)n[nH]c2=S)cc1	-10	3.2µM*	-9%	-20%	-5	0%
Cc1cc(C)c(Cn2cnc3nc4c(cc3c2=O)CCCC4)c(C)c1	/	2%	/	/	/	-3%
CN1CCc2c(sc(/N=C/c3cc(Cl)ccc3O)c2C#N)C1	101*	-19%	-12%	-13%	52*	?
CCCCOCCCNC(=O)c1ccc([N+](=O)[O-])c(C)c1	1	-18%	-6%	0%	1	-4%
COc1cccc(NC(=O)C2CCCCC2)c1	44*	-1%	6%	0%	29*	-11%
Cc1cccc(Nc2ncc3c(n2)CC(C)CC3=O)c1 (configuration not stated)	112*	-7%	5%	6%	33*	14%
O=C(CCc1ccccc1)Nc1nc2ccc(S(=O)(=O)N3CCOCC3)cc2s1	-6	-13%	-1%	6%	5	0%
Cc1ccc2nc3c(cc2c1)CC1(C(=O)N(C)C(=O)N(C)C1=O)C1CCCCN31 (configuration not stated)	69*	4%	1%	-8%	19*	7%
CCN(CC)c1ccc2c(c1)CCCN2	-2	/	-23%	?	1	5µM*
CC(=O)c1cc(-c2ccccc2)n(CC(=O)N2CCN(C3CCCC3)CC2)c1C	-19	5%	1%	2%	-1	40µM*
CC1(C(=O)Nc2cccc(Oc3ccccc3)c2)CCN1Cc1cccc2c1OCO2 (configuration not stated)	/	2%	/	/	/	/
NC(=O)c1ccccc1OCc1nnc(-c2ccccc2Br)o1	65*	-3%	-5%	4%	19	-2%
CCOC(=O)C1CCN(Cc2c(O)ccc3ccccc23)CC1	-26	2%	2%	1%	9	3.5µM*
CC(C)(C)OC(=O)N1CCC(c2c(C(=O)N3CCN(C(=O)c4ccco4)CC3)cnn2-c2ccccc2)CC1	/	-4%[15.4 µM]	/	/	/	?
SMILES	Shiga toxin inh	Tb PYK inh	LmPK inh	FBPA Giardia inh	Cycloheximide cs	Sm TGR block
CC1CCc2c(c3ccccc3n2C(=O)CCl)C1 (configuration not stated)	/	-16%	7%	?	2	8.9µM*
CCCNc1nc2nc3ccccn3c(=O)c2cc1C(=O)NCCN1CCOCC1	-4	0%	1%	-3%	-5	0%
CCc1ccc(NC(=O)[C@@H](NC(=O)[C@@H]2Cc3ccccc3CN2)C(C)CC)cc1 (some centres not stated)	20	2%	2%	?	16*	-13%
FC(F)(F)c1ccc(-c2nc3ccccc3s2)cc1	/	-11%	/	/	/	/
COc1ccc(/C=N/Nc2cc(OC)ncn2)cc1	97*	-17%	?	0%	25*	8%
COc1ccc(C(=O)On2c(-c3ccc(Br)cc3)nc3ccccc3c2=O)cc1	93*	4%	0%	7%	32*	-3%
Cc1cccc(CNc2ncnc3ccc(-c4cccc(Cl)c4)cc23)c1	/	/	/	/	/	-16%
CCCN1C(=O)SC(CC(=O)Nc2ccccc2)C1=O (configuration not stated)	22	3%	-2%	1%	1	1%
CCOc1ccc(NS(=O)(=O)c2ccc3c(c2)NC(=O)CCS3)cc1	/	0%	/	/	/	3%
CC1=CC(c2ccccc2)n2nc(NC(=O)CCCC(=O)O)nc2N1 (configuration not stated)	-4	3%	-1%	-8%	-4	20µM*
O=C(CCc1ccccc1)NCC(=O)N/N=C/c1ccc2c(c1)OCO2	53*	4%	-8%	2%	19*	5%
Cc1ccccc1-n1c(SCC(N)=O)nc2sc(-c3ccccc3)cc2c1=O	-9	5%	12%	10%	-1	-4%
COc1ccc(CN2CCC(C(N)=O)CC2)cc1OCc1ccccc1	-4	15%	1%	?	-2	-6%
CCN1C(=O)c2ccc(C(=O)NCc3ccccc3)cc2C1=O	-8	4%	-1%	2%	-2	6%
CCOC(=O)c1c(C)n(CC)c2c1cc(O)c1ccccc12	-1	-22%	3%	-3%	-2	1%
Cc1c(N)c(C(C)(C)C)cc(C(C)(C)C)c1[N+](=O)[O-]	-3	0%	-3%	-8%	-4	2%
Clc1cccc(-c2nnc(-c3ccccc3)o2)c1	59*	-10%	25µM*	3%	36*	0%
Cc1nc2cccnc2n1C1CCN(S(C)(=O)=O)CC1	/	-6%	/	/	/	-3%
COc1ccc(-c2nnc(-c3ccccc3)o2)cc1OC	53*	-4%	-5%	2%	51*	-1%
COc1cccc(N2CC(C(=O)Nc3c(C(N)=O)oc4ccccc34)CC2=O)c1 (configuration not stated)	/	-7%	/	/	/	-2%
CN1CCN(c2cccc3c2C(=O)c2ccccc2C3=O)CC1	47*	-11%	-5%	2%	36*	3%
COc1ccc(-c2cc(CCCC(=O)NCCc3ccccc3)no2)cc1	67*	-2%	0%	1%	64*	8%
CC(C)COc1ccc(C(=O)N2CCC(c3nc4ccccc4s3)CC2)cc1	/	-2%	/	/	/	0%
CCN1CCN(Cc2ccc(NC(=O)Nc3ccccc3)cc2)CC1	+	-7%	-5%	2%	46*	?
